# Reference: PubChem BioAssay
# The source made the active and inactive calls.
# What was measured:
# [1] = test system: Human papillomavirus type 1a protein E7 (residues 44-93); assay: HPV1a E7 fragment binders on microarrays, primary screen, biochemical, small-molecule microarray, residues 44-93, 635 nm fluorescence (AID 1108); conditions: small-molecule microarray binding, fluorescence 635 nm; higher = more signal;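 also: E7 fragment applied at 1 µg/mL in TBST for 1 h at 4 C; score combines spot fluorescence with its signal to noise ratio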
# [2] = modulators of HCV replicon luciferase signal, primary screen, HCV replication inhibitor project, Huh7 cells, luciferase reporter (AID 1109); conditions: 48 h, higher = more signal;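 also: huh7 hepatoma cells harbouring a luciferase neomycin HCV replicon reporter; luciferase luminescence as measure of HCV replicon replication; test concentration not given here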
# [3] = molecular target: Left-right determination factor 2 (Homo sapiens) (UniProt O00292); assay: LEFTY2 binders on small-molecule microarrays, primary screen, biochemical, small-molecule microarray, 635 nm fluorescence scan (AID 1110); conditions: LEFTY2 binding, higher = more signal
# [4] = molecular target: Calmodulin-1 (Homo sapiens) (UniProt P0DP23); assay: CALM1 binders on microarrays, EGTA buffer, profiling panel, biochemical, small-molecule microarray, Cy5-labelled CALM1 (AID 1111); conditions: Cy5-CALM1 binding fluorescence, higher = more signal;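 also: labelled calmodulin applied in Tris saline Tween buffer holding calcium plus EGTA and DTT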
# [5] = molecular target: Calmodulin-1 (Homo sapiens) (UniProt P0DP23); assay: calcium-bound CALM1 binders on microarrays, profiling panel, artefact control for SMM control-protein annotation, biochemical, small-molecule microarray, Cy5-labelled CALM1, plus calcium (AID 1112); conditions: Cy5-CALM1 binding fluorescence, higher = more signal;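 also: score merges spot fluorescence with signal to noise from triplicate slides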
# [6] = small-molecule microarray binders of probe aWnt5a, primary screen, biochemical, biotinylated probe, 635/667 nm fluorescence (AID 1113); conditions: higher = more signal;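 also: score merges 667 nm fluorescence intensity with signal-to-noise per printed feature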
# [7] = small-molecule microarray binders of probe aShh, primary screen, biochemical, biotinylated probe, 635/667 nm fluorescence (AID 1114); conditions: higher = more signal;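 also: probe is biotin-labelled aShh protein from a stem cell growth factor screen; measures binding of labelled protein to compounds printed on the slide; score merges feature fluorescence at 667 nm with signal-to-noise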
# [8] = small-molecule microarray binders of probe aNog, primary screen, biochemical, biotinylated probe, 635/667 nm fluorescence (AID 1115); conditions: higher = more signal;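 also: probe is biotinylated aNog protein used at 0.15 µg/mL for 1 h at 4 C; z-score combines 667 nm fluorescence of each spot with its signal to noise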
# [9] = molecular target: Torsin-1A-interacting protein 1 (Homo sapiens) (UniProt Q5JTV8); assay: LAP1 binders from COS7 cell lysate, primary screen, small-molecule microarray, 635/667 nm fluorescence (AID 1116); conditions: COS7-hLAP1 lysate binding, 635 nm fluorescence, higher = more signal
# [10] = molecular target: Alpha-bungarotoxin (Bungarus multicinctus) (UniProt P60615); assay: alpha-bungarotoxin binders on microarray, profiling panel, artefact control for SMM control protein annotation, biochemical, small-molecule microarray, Alexa647 label, 635/667 nm fluorescence (AID 1117); conditions: alpha-BTX-A647 binding fluorescence, higher = more signal
# Albumin (Bos taurus) = Albumin (Bos taurus) (UniProt P02769); assay: bovine serum albumin binders on microarray, profiling panel, artefact control for SMM control protein annotation, biochemical, small-molecule microarray, Alexa647 label, 635/667 nm fluorescence (AID 1118); conditions: BSA-A647 binding, fluorescence 635 nm, higher = more signal;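 also: score merges 667 nm emission intensity and signal-to-noise per printed compound spot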
# [11] = small-molecule microarray binders of probe aXIP, primary screen, biochemical, NeuroSMM set, 635/667 nm fluorescence (AID 1119); conditions: higher = more signal, called active from +8 up or from −8 down;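 also: probe is the protein aXip251-270 applied at 1 µg/mL to compound-printed slides; binding of probe to printed compounds measured as 667 nm fluorescence plus signal to noise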
# [12] = small-molecule binders of probe aNOTCH3, primary screen, biochemical, small-molecule microarray, 635/667 nm fluorescence (AID 1120); conditions: higher = more signal;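 also: probe is a biotin-tagged antibody raised against NOTCH3 rather than NOTCH3 protein; score merges spot fluorescence near 667 nm with spot signal to noise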
# [13] = small-molecule binders of probe aNOTCH2, primary screen, biochemical, small-molecule microarray, 635/667 nm fluorescence (AID 1121); conditions: higher = more signal;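 also: score merges feature fluorescence read at 667 nm with its signal to noise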
# [14] = molecular target: Carbonic anhydrase 2 (Homo sapiens) (UniProt P00918); assay: CAII small-molecule binders, profiling panel, biochemical, small-molecule microarray, Alexa647-labelled CAII (AID 1122); conditions: CAII-A647 binding fluorescence, higher = more signal
# [15] = COS7 lysate on small-molecule microarray, probe aHis, 635 nm (AID 1123); conditions: COS7 cell lysate, fluorescence, higher = more signal;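 also: z-score combines 667nm fluorescence intensity with signal-to-noise per printed compound spot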
# [16] = compound binding in COS7 lysate, probe aLAP1, primary screen, cell lysate, small-molecule microarray (AID 1124); conditions: probe aLAP1, fluorescence, higher = more signal;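 also: lysate comes from COS7 cells expressing LAP1 and is applied at 0.3 µg/mL; score merges spot fluorescence near 667 nm with signal-to-noise over triplicate slides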
# Sam68 (KHDRBS1) = assay: Sam68 small-molecule binders, primary screen, biochemical, small-molecule microarray, 635 nm fluorescence (AID 1125); conditions: small-molecule microarray binding, higher = more signal;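 also: score merges 667 nm channel intensity with signal to noise over triplicate slides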
# [17] = test system: Chordin-like protein 2 (CHRDL2); assay: CHRDL2 small-molecule binders, primary screen, biochemical, small-molecule microarray, 635 nm fluorescence (AID 1126); conditions: small-molecule microarray binding, fluorescence 635 nm; higher = more signal;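 also: printed compound slides probed with Chrdl2 protein at 4 µg/mL for 1 h at 4 C; score merges 667 nm emission intensity with signal to noise over three replicate slides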
# [18] = molecular target: Concanavalin-A (Canavalia ensiformis) (UniProt P02866); assay: ConA small-molecule binders, primary screen, artefact control for SMM control protein annotation, biochemical, small-molecule microarray, Alexa647 label, 635 nm (AID 1127); conditions: ConA-A647 binding fluorescence, higher = more signal;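 also: z combines 667 nm emission intensity with signal-to-noise across three replicate slides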
# Sequence of Concanavalin-A (Canavalia ensiformis) (P02866 whole entry, looked up): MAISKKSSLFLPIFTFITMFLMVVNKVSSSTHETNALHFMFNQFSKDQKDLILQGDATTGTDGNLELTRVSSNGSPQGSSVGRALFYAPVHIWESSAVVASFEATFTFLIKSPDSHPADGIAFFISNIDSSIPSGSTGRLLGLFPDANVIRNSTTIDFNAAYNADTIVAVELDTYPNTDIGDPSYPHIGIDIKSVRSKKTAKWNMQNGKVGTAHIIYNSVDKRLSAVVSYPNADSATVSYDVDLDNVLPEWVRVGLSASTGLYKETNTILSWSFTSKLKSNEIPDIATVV
# Sequence of Alpha-bungarotoxin (Bungarus multicinctus) (P60615 whole entry, looked up): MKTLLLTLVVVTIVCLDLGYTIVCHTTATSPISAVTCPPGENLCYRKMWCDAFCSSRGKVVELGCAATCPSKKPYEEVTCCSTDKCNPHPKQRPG
# Sequence of Torsin-1A-interacting protein 1 (Homo sapiens) (Q5JTV8 whole entry, looked up): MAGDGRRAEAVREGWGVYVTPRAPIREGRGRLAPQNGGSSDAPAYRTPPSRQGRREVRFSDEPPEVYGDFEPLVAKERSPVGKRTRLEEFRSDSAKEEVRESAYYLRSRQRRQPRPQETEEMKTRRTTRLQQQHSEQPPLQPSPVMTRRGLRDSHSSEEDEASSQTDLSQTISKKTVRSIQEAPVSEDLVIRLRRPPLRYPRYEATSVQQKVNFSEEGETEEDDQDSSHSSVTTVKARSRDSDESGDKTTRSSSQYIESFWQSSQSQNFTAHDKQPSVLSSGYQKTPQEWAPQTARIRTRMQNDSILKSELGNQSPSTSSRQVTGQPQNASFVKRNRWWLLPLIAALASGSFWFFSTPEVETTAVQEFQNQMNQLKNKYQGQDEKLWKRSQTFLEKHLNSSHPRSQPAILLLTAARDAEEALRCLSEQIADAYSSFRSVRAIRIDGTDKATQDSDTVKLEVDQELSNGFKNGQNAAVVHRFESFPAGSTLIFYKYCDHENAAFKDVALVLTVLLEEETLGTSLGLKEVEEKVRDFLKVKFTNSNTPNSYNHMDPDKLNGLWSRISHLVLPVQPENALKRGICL
# Sequence of Albumin (Bos taurus) (P02769 whole entry, looked up): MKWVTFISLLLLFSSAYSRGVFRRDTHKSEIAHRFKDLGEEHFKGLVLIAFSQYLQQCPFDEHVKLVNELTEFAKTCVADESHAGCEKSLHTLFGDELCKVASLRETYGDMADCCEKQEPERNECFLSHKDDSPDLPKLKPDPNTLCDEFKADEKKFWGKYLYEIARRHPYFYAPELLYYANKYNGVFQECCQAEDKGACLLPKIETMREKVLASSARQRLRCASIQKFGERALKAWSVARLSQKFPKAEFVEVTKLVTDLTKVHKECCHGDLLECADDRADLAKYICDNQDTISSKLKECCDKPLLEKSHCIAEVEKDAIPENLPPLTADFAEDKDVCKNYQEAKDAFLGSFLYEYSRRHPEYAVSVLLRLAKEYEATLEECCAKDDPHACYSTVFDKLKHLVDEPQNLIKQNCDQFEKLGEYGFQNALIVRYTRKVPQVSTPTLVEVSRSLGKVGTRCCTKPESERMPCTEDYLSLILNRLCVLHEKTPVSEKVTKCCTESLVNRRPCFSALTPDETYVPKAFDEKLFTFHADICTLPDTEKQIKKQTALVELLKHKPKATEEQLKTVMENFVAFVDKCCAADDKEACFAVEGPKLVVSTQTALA
# Sequence of Left-right determination factor 2 (Homo sapiens) (O00292 whole entry, looked up): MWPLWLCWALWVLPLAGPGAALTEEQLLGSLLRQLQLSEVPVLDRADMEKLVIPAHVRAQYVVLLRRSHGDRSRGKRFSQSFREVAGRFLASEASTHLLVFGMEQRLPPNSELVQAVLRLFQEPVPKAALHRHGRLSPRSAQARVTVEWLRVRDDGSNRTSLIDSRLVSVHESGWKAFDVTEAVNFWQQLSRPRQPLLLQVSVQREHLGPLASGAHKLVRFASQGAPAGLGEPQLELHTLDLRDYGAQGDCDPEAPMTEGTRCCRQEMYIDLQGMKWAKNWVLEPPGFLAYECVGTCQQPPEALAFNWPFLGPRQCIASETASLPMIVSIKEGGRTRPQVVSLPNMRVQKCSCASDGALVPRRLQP
Structure (SMILES),composite z-score [1],z-score [2],composite z-score [3],composite z-score [4],composite z-score [5],composite z-score [6],composite z-score [7],composite z-score [8],composite z-score [9],composite z-score [10],composite z-score (Albumin (Bos taurus)),composite Z-score [11],composite z-score [12],composite z-score [13],composite z-score [14],composite z-score [15],composite z-score [16],composite z-score (Sam68 (KHDRBS1)),composite z-score [17],composite z-score [18]
NCCCC[C@@H]1NC(=O)[C@H]2C[C@@H](C(=O)NCc3ccc(F)cc3)[C@@H](c3cccc(OCCO)c3)N2C1=O,1.43,-2.1,1.13,0.986,-0.75,0.0077,-0.0119,0.127,1.92,0.538,-0.364,0.125 (inactive),0.156,-0.0995,0.549,1.46,0.251,1.3,1.47,0.701
CN1C(=O)[C@]2(CCC(=O)OC(C)(C)C)N=C(c3ccc(OCCCO)cc3)O[C@@H]2c2ccccc21,1.45,-2.88,-0.0515,0.147,-0.0006,0.0279,0.275,0.346,0.973,1.14,0.272,0.0786 (inactive),-0.117,-0.12,0.709,2.69,-0.313,1.28,0.149,1.12
COCCOC(=O)N1C(=O)[C@@]2(c3cc(C#CC4(O)CCCCCC4)ccc31)[C@H](C(=O)N1CCc3cc(OC)c(OC)cc3C1)[C@H]1C(=O)O[C@H](c3ccccc3)[C@H](c3ccccc3)N1[C@@H]2c1ccc(O)cc1,1.02,-1.01,0.729,0.621,-0.394,-0.0512,0.191,-0.411,1.12,1.17,0.609,0.413 (inactive),0.163,0.0012,0.638,1.58,0.773,1.29,0.34,1.16
CC(C)[Si](C#CCCCC#N)(O[C@H](c1ccccc1)c1cn([C@H](C)c2ccccc2)nn1)C(C)C,1.21,-1.91,0.392,-0.0129,-0.0984,-0.0924,0.318,-0.262,0.137,0.18,0.221,-0.0102 (inactive),0.0357,-0.0405,0.506,0.879,0.0714,1.24,0.293,0.444
COC(=O)[C@@]1(Cc2ccc(OC)cc2)[C@H]2c3cc(C(=O)N4CCCC4)n(CCc4ccc(OC)c(Br)c4)c3C[C@H]2CN1C(=O)c1ccccc1,-0.027,0.0171,-0.38,2.19,0.967,-0.0519,0.865,2.37,2.06,-0.123,1.01,-0.004 (inactive),0.0305,0.162,0.895,2.78,1.11,0.251,0.257,-0.234
CCOC(=O)C1=CCC(c2cc3ccccc3[nH]2)N(S(=O)(=O)c2ccccc2[N+](=O)[O-])C1 (stereo not given),0.833,-1.86,-0.335,-0.115,-0.472,0.0839,0.0121,-0.142,0.161,1.97,0.476,4.63 (inactive),0.051,-0.188,0.674,2.37,0.375,0.644,0.0846,0.558
COCCCNC(=O)[C@@H]1c2ccccc2C(=O)N(Cc2cc(C(F)(F)F)cc(C(F)(F)F)c2)[C@H]1c1ccc(CO)cc1,0.0861,-0.293,-0.323,0.0808,0.232,-0.105,0.0091,0.896,0.208,-0.543,-0.873,-0.0722 (inactive),0.531,0.0282,0.685,1.68,-0.182,0.299,-0.716,-1.06
CC(C)N1CC=CC23O[C@@H]4C=CCCOC(=O)C4[C@H]2C(=O)N(CCCCCO)[C@@H]3C1=O (stereo not given in full),-0.734,-0.26,-1.18,0.861,-1.34,-0.124,-0.0011,-0.123,1.92,2.25,0.62,0.23 (inactive),-0.214,-0.153,0.853,0.19,0.543,-0.411,-0.654,0.878
C=CC[C@]1(C(=O)OC)N=C(c2ccc(OCCCO)cc2)O[C@H]1c1ccccc1N=[N+]=[N-],1.06,0.452,0.786,0.592,-0.357,0.194,0.598,1.7,0.387,0.935,-0.899,0.0557 (inactive),0.734,0.26,0.429,2.87,0.198,1.3,1.14,1.09
C=C(COC)C(=O)CC[C@@H](OC(C)=O)c1ccc(OCCO)cc1,-0.133,-1.23,-0.374,-0.473,-0.621,-0.154,0.0373,0.197,0.119,1.39,-0.561,0.392 (inactive),0.0426,-0.125,0.648,0.206,-0.217,0.744,-0.127,0.891
COCCOC(=O)N1C(=O)[C@@]2(c3cc(C#CCC(C(=O)OC)C(=O)OC)ccc31)[C@H](C(N)=O)[C@H]1C(=O)O[C@H](c3ccccc3)[C@H](c3ccccc3)N1[C@@H]2c1ccc(OCCO)cc1,1.43,-1.88,0.705,1.27,-0.27,-0.0161,0.184,0.177,0.775,1.44,0.483,-0.0102 (inactive),0.0271,-0.0984,0.565,1.87,0.307,1.29,0.519,1.07
